COUP-TFII inh: NR2F2 transcriptional activity inhibitors, primary screen, cell-based, luciferase reporter, HEK293T, luminescence; HEK293T NGFI-A luciferase reporter; inhibition, % at 8.6 µM; hit rate 0.7% among 370,000;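 active = inhibition above a per-plate cutoff, mean inhibition of test wells between control levels plus 3 SD, cut at about 38% in these data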;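 note: cells cotransfected with COUP-TFII expression vector driving the NGFI-A reporter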
SRC2 inh: inhibition of GAL4-SRC2 driven luciferase reporter, primary screen, SRC2 inhibitor project, cell-based, luminescence; inhibition, % at 9 µM; hit rate 0.17% among 370,000; HEK293 GAL4-SRC2 luciferase reporter; Nuclear receptor coactivator 2 (Homo sapiens), Q15596;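 active = inhibition above the mean inhibition of all tested compounds plus 3 SD, set per campaign, cut at about 52% in these data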
NCOA3 inh: SRC3 coactivator transcriptional activity inhibitors, primary screen, cell-based, luminescence | Nuclear receptor coactivator 3 (Homo sapiens), Q9Y6Q9 | HEK293 GAL4-SRC3 luciferase reporter | inhibition, % at 3.6 µM | hit rate 0.17% among 360,000 | AID 588352, 2011;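 active = inhibition above a per-campaign cutoff, the mean of all compounds plus 3 SD, cut at about 60% in these data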;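 note: higher means less SRC3-driven luciferase light from the GAL4 reporter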
Gli-Sufu block: Gli-Sufu pathway antagonists, primary screen, luciferase luminescence, Sufu-KO-LIGHT cells, uHTS; Sufu-KO-LIGHT fibroblasts, Gli luciferase reporter luminescence; inhibition, % at 5 µM; hit rate 0.74% among 340,000; AID 588413, 2011;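 active = inhibition above about 55%, limit read from the data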
SRC1 inh: SRC1 coactivator transcriptional activity inhibitors, primary screen, cell-based, luminescence | Nuclear receptor coactivator 1 (Homo sapiens), Q15788 | HEK293 GAL4-SRC1 luciferase reporter | hit rate 0.12% among 360,000 | inhibition, % at 3.6 µM;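 active = inhibition above the campaign mean plus 3 SD, with each screening campaign given its own cutoff, cut at about 60% in these data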
LRH-1 inv ag: LRH-1 (NR5A2) inverse agonists, primary screen, cell-based, luminescence, HEK293T, StAR-luciferase reporter; inhibition, % at 3.6 µM; Nuclear receptor subfamily 5 group A member 2 (Homo sapiens), O00482; hit rate 0.13% among 360,000; LRH-1 transfected, 24 h;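 active = inhibition above the mean inhibition of all tested compounds plus 3 SD, cut at about 73% in these data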
Gal4-VP16 ctr: Gal4-VP16 luciferase reporter inhibitors, counter-screen for COUP-TFII antagonist project, cell-based, luminescence, HEK293. inhibition, % at 8.5 µM. AID 687007, 2013. shares compounds with COUP-TFII inh. hit rate 25% among 2,500; in the data active = inhibition above about 13%
NR2F2 inh conf: NR2F2 transcriptional activity inhibitors, confirmation, cell-based, luciferase reporter, HEK293, triplicate. shares compounds with COUP-TFII inh. HEK293 NGFI-A luciferase reporter, luminescence. inhibition, % at 8.5 µM. hit rate 45% among 2,500;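 active = mean inhibition over three repeats above a set limit taken from the earlier primary screen, cut at about 38% in these data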
Hits are given with their value; i = inactive; nt = no result given. Shown are actives, neighbours in structure and some others; about 1.3% of the full set was active somewhere.

SMILES	COUP-TFII inh	SRC2 inh	NCOA3 inh	Gli-Sufu block	SRC1 inh	LRH-1 inv ag	Gal4-VP16 ctr	NR2F2 inh conf
COc1cccc(OC)c1C(=O)Nc1cccc(S(=O)(=O)Nc2ccccc2Cl)c1	i	i	i	i	i	i	nt	nt
Cc1ccc(OCCN2CCN(C(=O)CCC(=O)Nc3nnc(CC(C)C)s3)CC2)cc1	56	i	i	i	i	i	i	i
NC(=S)NN=C1c2cc(OCCN3CCOCC3)ccc2-c2ccc(OCCN3CCOCC3)cc21	68	i	i	i	73	75	i	80
Cc1ccc2nc(-c3ccccc3)cn2c1	52.8	67.3	i	i	i	i	i	i
Nc1ccc2nc(SCC(=O)N3CCN(c4ccccc4)CC3)sc2c1	55	i	i	i	i	i	i	i
C=CCN=C1NN=C(c2cc(C)n(CCOC)c2C)CS1	86	70	i	58	i	i	75	96
Cc1oc(-c2ccc(Cl)cc2)nc1CN1CCC(C(=O)N2CCc3ccccc3C2)CC1	nt	nt	i	i	i	i	nt	nt
Nc1ccc(Oc2cccc(Oc3ccc(N)cc3)c2)cc1	76.7	85.7	i	i	i	i	76.9	74.3
Fc1cccc(Nc2c3c(nc4ccccc24)CCC3)c1	i	i	i	i	i	i	nt	nt
Cn1ccnc1CN1CCC[C@]2(CC[C@H](CCC#N)O2)C1	i	i	nt	nt	nt	nt	nt	nt
C=CCN1[C@H](Cc2ccccc2)COc2cc(F)ccc2S1(=O)=O	i	i	nt	nt	nt	nt	nt	nt
O=C(Cn1cnc2ccccc21)Nc1ccc2c(c1)OCCCO2	39	i	i	i	i	i	i	i
COc1ccc(N2C(=O)c3n[nH]c(C)c3C2c2cccc(C(F)(F)F)c2)cc1 (stereo unspecified)	i	i	nt	nt	nt	nt	nt	nt
NC(=O)C1CCN(c2ncc(Br)cn2)CC1	i	nt	nt	nt	nt	nt	nt	nt
COC(=O)[C@]12C[C@H](CC(=O)N3CCN(C(=O)c4ccco4)CC3)C(=O)N(CCC3=CCCCC3)C1=C[C@H](C1CCCC1)O[C@@H]2C	i	i	nt	nt	nt	nt	nt	nt
CCOC(=O)N1CCC(NC(=O)C2CCN(Cc3nc(-c4ccc(CC)cc4)oc3C)CC2)CC1	i	i	i	i	i	i	nt	nt
Cc1ccc(C(=O)C2CCN(CC(=O)N3CCOCC3)CC2)cc1	i	i	nt	nt	nt	nt	nt	nt
Cc1cccc(NC(=O)CSc2nc3ccccc3c(=O)n2C)c1	41	i	i	i	i	i	i	i
CCOC(=O)N1CCC(NC(=O)C2CCCN(Cc3nc(-c4ccc(CC)cc4)oc3C)C2)CC1 (stereo unspecified)	54.0	i	i	i	i	i	i	45.1
CN(CC(=O)Nc1cccc(S(=O)(=O)N2CCCC2)c1)CC(=O)Nc1ccc(Cl)c(C(F)(F)F)c1	42.3	i	i	i	i	i	i	i
C[C@H]1[C@@H](OC(=O)NC2CCC2)CC[C@@]23CCCN2C(=O)CCC[C@@H]13	i	nt	nt	nt	nt	nt	nt	nt
O=C(Sc1cccc2cccnc12)c1ccccc1Br	i	i	i	nt	i	i	nt	nt
Cc1ccc(C(=O)n2ccc3ccc(-c4ccc5ccn(Cc6ccc(C#N)cc6)c5c4)cc32)cc1	i	i	nt	nt	nt	nt	nt	nt
COc1ccccc1C(=O)Nc1nc2ccccc2[nH]1	98.4	94.0	80.1	74.8	83.7	84.3	86.7	99.5
COC(=O)c1cccc2c([N+](=O)[O-])c(NC(C)=O)cc(C(=O)OC)c12	i	i	nt	nt	nt	nt	nt	nt
SMILES	COUP-TFII inh	SRC2 inh	NCOA3 inh	Gli-Sufu block	SRC1 inh	LRH-1 inv ag	Gal4-VP16 ctr	NR2F2 inh conf
COCCN1CCN(c2cc(-c3ccccc3)nc3cc(-c4cccc(F)c4)nn23)CC1	47	i	i	i	i	i	i	i
O=C1CC2(CCCC2)Oc2ccc(F)cc21	i	i	i	i	i	i	nt	nt
COc1ccc(C(=O)Nc2ccc3nc(N4CCOCC4)sc3c2)cc1OC	i	i	i	i	i	i	nt	nt
CCCCC(=O)N1CCC(NS(=O)(=O)c2ccc3c(c2)CCN3C(C)=O)CC1	i	i	nt	nt	nt	nt	nt	nt
CCn1cc(/C=C/c2cc[n+](C)cc2)c2ccccc21	41.8	i	i	57.6	i	i	i	i
CC(=O)c1cccc(NC(=O)C2Cc3c(-c4ccccc4Oc4ccccc4)ccnc3O2)c1 (stereo unspecified)	41	i	i	nt	i	i	i	i
Cc1c(C(C)c2ccccc2O)c2ccccc2n1C (stereo unspecified)	i	i	nt	nt	nt	nt	nt	nt
COc1ccc(CNC(=O)c2cccc3c(-c4cnn(C)c4)coc23)cc1OC	62	i	i	nt	i	i	i	40
Cc1cc(C(=O)NC2CCCc3c2cnn3-c2cccc(C)c2C)n(C)n1 (stereo unspecified)	67	i	i	81	i	i	i	68
CCOC(=O)c1cccc(NS(=O)(=O)c2ccc(NC(C)=O)cc2)c1	39	i	i	i	i	i	i	i
CN(C)Cc1c(C(C)(C)O)[nH]c2cc(F)ccc12	i	i	nt	nt	nt	nt	nt	nt
COc1ccc(NC(=O)/C(Cl)=C(/Cl)S(=O)Cc2ccccc2)cn1 (stereo unspecified)	61	84	i	66	i	i	88	100
C#CCNC(=O)C[C@H]1C[C@@]2(C(=O)OC)C(=C[C@H](C(C)C)O[C@@H]2C2CC2)N(Cc2ccc3c(c2)OCO3)C1=O	i	i	nt	nt	nt	nt	nt	nt
COc1ccc(CNC(=O)c2sc(=O)n(Cc3ccc(-c4ccccc4)cc3)c2C)cc1OC	44	i	i	nt	i	i	i	41
COc1ccccc1N1CCN(C(=O)CCC(=O)N2CCN(c3ccc(F)cc3)CC2)CC1	40	i	i	i	i	i	i	i
CCCCCCNC(=O)C1CSCCS(=O)(=O)N1Cc1ccc(C)cc1 (stereo unspecified)	i	i	nt	nt	nt	nt	nt	nt
O=C(Nc1ccc(-c2nc3ccccc3s2)cc1)c1cc(-n2cnnc2)ccc1Cl	70	i	i	i	i	i	i	52
Cc1ccc(C(=O)Nc2nc3ccccc3[nH]2)cc1	49.4	i	i	i	i	i	i	i
Nc1[nH]c(C(=O)c2ccccc2)c(-c2ccc(Br)cc2)c1C(=O)N1CCN(CCO)CC1	i	nt	nt	nt	nt	nt	nt	nt
[2H]C(CCOS(N)(=O)=O)c1ccc(C(C)(C)C)cc1 (stereo unspecified)	43	i	i	i	i	i	22	i
CCOC(=O)C1=C(C)OC(N)=C(C#N)C1c1cc2cc(C)ccc2nc1N1CCCCC1 (stereo unspecified)	i	i	i	i	i	i	nt	nt
COc1ccc(OCC(=O)Nc2ccc(N3CCN(C(=O)c4ccccc4)CC3)c(Cl)c2)cc1	59	i	i	i	i	i	i	i

High-throughput results (PubChem BioAssay)
